{"source": "PubChem BioAssay AID720488", "about": "(Milwaukee Institute for Drug Discovery, 2013)", "note": "The campaign covered roughly 16,000 compounds. About 960 (6%) were called active. Shown is part of a subset that was picked to be rich in actives. Values without a mark were called inactive.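 The calls were made as follows: active = compound fluorescence over control fluorescence at most 0.8, a quencher, or at least a set upper limit, an enhancer; inactive = ratio between 0.8 and the set upper limit.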"}
{"assay": "Cy5 fluorescence quenchers or enhancers, artefact control for HCV NS3 helicase inhibitor project, biochemical, ChemBridge library, Cy5 readout (AID 720488)", "conditions": "Cy5-dT15 DNA with NS3h, at 100 µM, actives lie on both sides, signal over control mean, under 1 quenches"}
{"smiles": "Cc1ccc(OCC(=O)Nc2cc([N+](=O)[O-])ccc2Cl)cc1", "fluorescence interference ratio": 1.03}
{"smiles": "CCN1C(=O)/C(=C\\c2cn(Cc3ccc(F)cc3)c3ccccc23)SC1=S", "fluorescence interference ratio": 1.07}
{"smiles": "CCN(CC)c1ccc(/C=C2\\C(=O)NC(=O)N(c3ccc(OC)cc3)C2=O)c(OC)c1", "fluorescence interference ratio": "1.26 (active)"}
{"smiles": "S=C1NC(c2ccccc2)=NCN1c1ccc(Br)cc1", "fluorescence interference ratio": "0.684 (active)"}
{"smiles": "Cc1ccc(/C=C/C(=O)Nc2cccc([N+](=O)[O-])c2)o1", "fluorescence interference ratio": 0.895}
{"smiles": "COC(=O)C1=C(C)NC2=C(C(=O)c3ccccc32)C1c1cc2c(cc1Br)OCO2", "note": "(stereo not drawn)", "fluorescence interference ratio": 1.02}
{"smiles": "Cc1ccc(C(=O)Nc2cccc(-c3nc4ccccc4o3)c2C)cc1", "fluorescence interference ratio": 0.985}
{"smiles": "O=C(CN1C(=O)c2ccc([N+](=O)[O-])cc2C1=O)Nc1cc(Cl)ccc1C(=O)O", "fluorescence interference ratio": 0.984}
{"smiles": "CCOC(=O)c1ccc(NC(=O)c2cc(OCC)cc(OCC)c2)cc1", "fluorescence interference ratio": 1.01}
{"smiles": "CCOC(=O)C(C#N)C(=S)Nc1ccccc1", "note": "(stereo not drawn)", "fluorescence interference ratio": 1.02}
{"smiles": "CCC(=O)CC(O)(c1ccccc1)C(F)(F)F", "note": "(stereo not drawn)", "fluorescence interference ratio": 0.957}
{"smiles": "COc1ccc(N(CC(=O)NCc2ccncc2)S(=O)(=O)c2ccc(C)cc2)cc1", "fluorescence interference ratio": 0.919}
{"smiles": "CCOc1cccc2c1NC(C)(C)c1sn(-c3ccccc3)c(=S)c1-2", "fluorescence interference ratio": 0.947}
{"smiles": "CC(C)(C)NC(=O)CN(c1cccc(C(F)(F)F)c1)S(C)(=O)=O", "fluorescence interference ratio": 1.05}
{"smiles": "CCOc1ccc(C(=O)Nc2ccncc2)cc1", "fluorescence interference ratio": 0.969}
{"smiles": "O=C(COC(=O)C1CCCN1C(=O)OCc1ccccc1)c1ccc(-c2ccccc2)cc1", "note": "(stereo not drawn)", "fluorescence interference ratio": 1.04}
{"smiles": "CCOC(=O)C1CCN(C(=O)Nc2ccc(Cl)cc2)CC1", "fluorescence interference ratio": 1.01}
{"smiles": "COc1cc(NC(=O)c2cnn3c2NC(c2cccs2)CC3C(F)(F)F)c(OC)cc1Cl", "note": "(stereo not drawn)", "fluorescence interference ratio": "0.659 (active)"}
{"smiles": "CCCOc1ccc(C(=O)Nc2ccc(-c3nc4ccccc4o3)c(O)c2)cc1", "fluorescence interference ratio": 1.03}
{"smiles": "C=CCOC(=O)C1=C(C)NC(C)=C(C(=O)OCC=C)C1c1cccs1", "fluorescence interference ratio": 0.9}
{"smiles": "COCCCNC(=O)CN(c1ccc(OC)cc1OC)S(=O)(=O)c1ccc(C)cc1", "fluorescence interference ratio": "1.23 (active)"}
{"smiles": "CC(C)CC(=O)Nc1cc(C(=O)O)cc(C(=O)O)c1", "fluorescence interference ratio": 1.05}
{"smiles": "COc1ccc(C2=CC=C(c3ccc(OC)cc3)C2)cc1", "fluorescence interference ratio": 0.865}
{"smiles": "COC(=O)C1=C(C)N=c2s/c(=C/c3ccccc3OC(C)=O)c(=O)n2C1c1ccc(OC(C)=O)cc1", "note": "(stereo not drawn)", "fluorescence interference ratio": 0.949}
{"smiles": "CC(=O)Nc1ccc(NC(=S)NC(=O)/C=C/c2ccccc2)cc1", "fluorescence interference ratio": 1.07}
{"smiles": "CCCOc1ccc(C(=O)Nc2ccc(N(CC)CC)cc2)cc1", "fluorescence interference ratio": "1.28 (active)"}
{"smiles": "C=CCN1C(=O)/C(=C\\c2cc(Cl)c(O)c(Cl)c2)SC1=S", "fluorescence interference ratio": "0.772 (active)"}
{"smiles": "CN1CCN(C(=O)c2cc3nc(-c4cccs4)cc(C(F)(F)F)n3n2)CC1", "fluorescence interference ratio": 0.935}
